Rpn11 block – Rpn11 (PSMD14) deubiquitinase inhibitors, primary screen, biochemical, fluorescence polarization, uHTS; 26S proteasome non-ATPase regulatory subunit 14 (Homo sapiens), O00487; human 26S proteasome, Ub4-pepOG fluorescence polarization; 20S core pre-blocked with epoxomicin; inhibition, % at 20 µM; 0.59% of 360,000 active;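 active = inhibition at 20 µM, scaled to each plate's controls, above about 33%, limit read from the data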
Target sequence (O00487 whole entry, looked up): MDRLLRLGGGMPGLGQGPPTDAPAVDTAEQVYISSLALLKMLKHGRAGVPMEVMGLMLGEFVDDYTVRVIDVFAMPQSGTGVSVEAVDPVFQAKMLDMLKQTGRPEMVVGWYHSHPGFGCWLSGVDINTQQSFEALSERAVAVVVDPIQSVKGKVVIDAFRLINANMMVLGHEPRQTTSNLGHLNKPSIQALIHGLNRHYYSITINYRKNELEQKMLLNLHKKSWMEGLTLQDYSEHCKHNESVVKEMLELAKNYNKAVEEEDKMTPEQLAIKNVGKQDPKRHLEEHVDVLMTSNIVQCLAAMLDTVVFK
Myeloid diff MLP – induction of myeloid progenitor differentiation, primary screen, cell-based, flow cytometry, MLPCN library; AID 624256, 2012; 1% of 360,000 active; calls only at 10 µM; ER-HoxA9 myeloid progenitors, lysozyme-GFP differentiation;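 active = normalized GFP-positive differentiation at or above the plate's own cutoff, the solvent-only control mean plus 3 SD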;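 note: cells exposed to compound for four days before flow analysis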
TPT1 inhibitor – Candida albicans TPT1 enzyme inhibitors, primary screen, biochemical, fluorescence polarization. tRNA 2'-phosphotransferase TPT1 (Candida albicans SC5314). AID 1962, 2009. 0.81% of 300,000 active. inhibition, % at 5 µM. recombinant caTPT1, FP RNA substrate dephosphorylation;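 active = inhibition above the mean of all tested compounds plus 3 SD, set per screening campaign, cut at about 24% in these data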
HNF4A DNA FP – change in binding of human HNF4A to DNA, primary screen, biochemical, fluorescence polarization, FITC-DNA. Hepatocyte nuclear factor 4-alpha (Homo sapiens), P41235. AID 1224865, 2016. 0.3% of 360,000 active. activity change, % at 10 µM. 1 h; in the data active = activity change above about 30%, passing the limit was not always enough
Numbers stand for hits; i = inactive; nt = not tested or not shown; + = active, no number. In the library only some 2.1% were active in any assay of this set; here they are far more common.

SMILES | Rpn11 block | Myeloid diff MLP | TPT1 inhibitor | HNF4A DNA FP
CCC1CN2CCc3cc(OC)c(OC)cc3C2CC1CC1c2cc(OC)c(OC)cc2CCN1C(=O)C(Cc1c[nH]c2ccccc12)NC(=O)OC(C)(C)C (configuration not stated) | i | + | nt | i
Nc1nc2ccc([N+](=O)[O-])cc2[nH]1 | i | i | i | i
CCN(CC(=O)Nc1ccccc1C(F)(F)F)C(=O)c1ccc2c(=O)n3c(nc2c1)CCC3 | i | + | nt | i
CCOC(=O)C1CCN(CC(O)COc2ccc(C(C)(C)CC)cc2)CC1 (configuration not stated) | i | i | i | i
Cc1cccc(C)c1NC(=O)C[N+](C)(C)CC(O)COc1cccc2ccccc12 (configuration not stated) | i | i | i | i
COc1ccc2oc(C(=O)OCC(=O)c3ccc4c(c3)OCCO4)c(C)c2c1 | i | + | i | i
C=CCN=c1scc(-c2ccccc2)n1/N=C/c1ccccn1 | i | + | i | i
COc1ccc(Cl)cc1NC(=S)NCCO | i | i | i | 57
Cc1c(N/C(=N/S(=O)(=O)c2ccccc2)c2ccc(Cl)cc2)c(=O)n(-c2ccccc2)n1C | i | i | i | i
O=C(c1ccncc1)N(Cc1ccccc1)Cc1nc2ccccc2c(=O)[nH]1 | i | + | i | i
CCCCc1c(-c2cccc(Br)c2)ncn1CCc1ccccc1OC | nt | i | nt | i
Cc1cccc(-n2ncc3c(=O)[nH]c(SCC(=O)N4CC(=O)Nc5ccccc54)nc32)c1 | i | i | nt | i
Cc1cccc(Nc2nc(N)nc(CCl)n2)c1C | i | i | i | i
COc1cc2[nH]c(=S)nc(NCc3ccccc3)c2cc1OC | i | i | i | i
CN(C)S(=O)(=O)c1cccc(NC(=O)c2ccc(S(=O)(=O)N3CCCCC3)cc2)c1 | i | i | i | i
O=C(NCc1cccc(F)c1)c1cccc2c1C(=O)c1ccc(N3CCC(Cc4ccccc4)CC3)cc1S2(=O)=O | i | + | nt | i
c1ccc(CNc2ncnc3c2cnn3Cc2ccccc2)cc1 | i | + | i | i
O=C(NCCc1ccccc1)c1ccc(S(=O)(=O)N2CCCCC2)cc1 | i | i | nt | i
COc1ccc(C=O)cc1COc1c(F)c(F)cc(F)c1F | i | + | i | i
Cc1ccc(S(=O)(=O)NC(=O)C2(C)CCN2C(=O)c2cccc(F)c2)cc1 (configuration not stated) | i | i | nt | i
CNC(=O)NNC(=O)c1csc(-c2ccc(C(F)(F)F)cc2Cl)n1 | i | i | i | i
O=C(CSc1ccc(Br)cc1)NCC(c1ccco1)N1CCCCC1 (configuration not stated) | i | i | i | i
Cc1ccc(N(C)C(=O)c2cc(S(=O)(=O)N3CCc4ccccc43)cn2C)cc1 | i | i | i | i
Cc1cccc(NC(=O)CSc2nnc(CSc3nc(C)cc(C)n3)n2Cc2ccco2)c1 | i | + | i | i
CNC(=S)N/N=C/c1c(C)cccc1Cl | i | i | i | i
SMILES | Rpn11 block | Myeloid diff MLP | TPT1 inhibitor | HNF4A DNA FP
CCOc1ccc(CN(C)C(=O)[C@H](Cc2ccccc2)NC(=O)OCc2ccccc2)cc1OC | i | + | i | i
Cc1cccn2c(=O)c(/C=C(\C#N)C(=O)NCc3ccco3)c(N3CCCCC3)nc12 | i | + | i | i
COc1ccc2nc3ccccc3nc2c1NC(=O)c1ccc(Cl)cc1 | i | i | i | i
CC(C)CCNC(=O)NC(=O)COC(=O)/C=C/c1cccc([N+](=O)[O-])c1 | i | + | i | i
CC(C)c1cc(CN2CCN(C3CCCC3)C(CCO)C2)[nH]n1 (configuration not stated) | i | i | i | i
O=C(N1CCCCC1)C1(S(=O)(=O)c2ccccc2)CC=CC1 | i | i | i | i
COC(=O)c1ccccc1NC(=O)C1CCCO1 (configuration not stated) | i | + | i | i
Nc1cc(=O)[nH]c(SCC(=O)Nc2ccc([N+](=O)[O-])cc2)n1 | i | i | i | i
COc1ccc(-c2c(C#Cc3ccsc3)c3cc(-c4ccc5[nH]ccc5c4)ccc3n2C)cc1 | i | + | nt | i
O=C(/C=C/Nc1ccc(S(=O)(=O)Nc2ncccn2)cc1)c1ccc(Cl)c(Cl)c1 | 54 | i | i | i
COC(=O)C1=CN(Cc2ccc(F)cc2)C=C(C(=O)OC)C1c1cc(OC)c(OC)c(OC)c1 | i | i | i | i
Cc1ccccc1NC(=O)Cc1nc(COC(=O)c2ccc(S(C)(=O)=O)c([N+](=O)[O-])c2)cs1 | i | + | nt | i
N#Cc1c(-c2ccccc2F)cc(C2CC2)nc1SCC(=O)c1cccs1 | i | + | i | i
COc1ccc(CC(=O)NC(C)c2nnc(SCCOc3ccc(OC)cc3)n2C)cc1 (configuration not stated) | i | + | i | i
O=C(/C(Cl)=C/Nc1ccc(Br)cn1)C(F)(F)F | i | i | i | i
Cc1coc(NC(=O)CSc2nc(-c3ccc(Cl)cc3)cc(C(F)(F)F)c2C#N)n1 | i | + | i | i
CS(=O)(=O)C1=NSC2=NC(=O)/C(=C\c3ccc(OS(=O)(=O)c4ccccc4)cc3)C(=N)N21 | i | i | i | i
N#C/C(=C/c1cccn1-c1cccc(C(=O)O)c1)c1ccc(Cl)cc1 | i | + | i | i
N#Cc1ccc(NC(=O)COC(=O)C2Cc3ccccc3CN2C(=O)c2ccccc2)cc1 (configuration not stated) | i | + | i | i
CCOC(=O)CN1C(=O)C(=O)N(Cc2c(C)cc(C)cc2C)C1=O | i | + | i | i
CCNC(=O)C1(C)CCN(C(=O)c2cccc(C(F)(F)F)c2)C1 (configuration not stated) | i | i | nt | i
CN(C)c1ccccc1-c1cc(NC=O)c2ncc(-c3cccc(C(F)(F)F)c3)n2c1 | i | + | nt | i
O=C(NCc1ccccn1)C1CCN(C(=O)c2cc3sccc3n2Cc2ccc(F)cc2)CC1 | i | + | i | i
Oc1ccccc1/C=N/n1cnn(Cc2ccccc2Cl)c1=S | i | i | i | i
OC(CN1C2=NCCN2c2ccccc21)c1ccc(Br)cc1 (configuration not stated) | i | + | i | i
C/C(=N/NC(=O)NC12CC3CC(CC(C3)C1)C2)c1ccccc1 | i | i | i | i
Cc1ccc2c(CC(=O)NC3CCS(=O)(=O)C3)coc2c1C (configuration not stated) | i | i | i | i
COc1ccc(NC(=O)CSc2nc(O)cc(=O)n2-c2ccc(OC)cc2)cc1 | i | + | i | i
C[C@H](CO)N1C[C@H](C)[C@H](CN(C)S(=O)(=O)c2cccs2)Oc2ncc(-c3cc4ccccc4o3)cc2C1=O | i | i | nt | i
